± gives the standard deviation.
The sequences below were run on EfPiwi piRISC loaded with L1MC piRNA (26 nt) (assay: pre-steady-state target cleavage rate (min^-1); auxiliary factor: 500 nM Ephydatia muelleri Gtsf1; guide: L1MC piRNA 5'p-UAACUAAAUACUAUGCAAGCUGUAGG; MIWI and MILI are mouse PIWI proteins and EfPiwi is from a freshwater sponge; tags in brackets are library labels; higher = faster piRNA-guided slicing of the target).
Outline: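 Reactions were run for 0–8 or 0–960 min at 33 °C in HEPES–potassium acetate buffer, combining 1 nM active affinity-purified piRISC with one synthetic guide, […] transcribed, DNA-blocked target RNA library and, in some cases, 500 nM GTSF1 partner protein. Sequencing of uncleaved targets followed, with normalisation to depth and to weakly complementary targets. Three trials were pooled, k3 was capped at 0.0001 min^-1, and the pre-steady-state cleavage rate was taken from a burst-and-steady-state fit.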

| Sequence | pre-steady-state target cleavage rate |
| --- | --- |
| UCCUGCUACAGCUUGGAUAGUAUUUAGUUA | 0.017 ± 0.0041 |
| UCCUGGAUGUGAUUGCAUAGUAUUUAGUUA | 0.00623 ± 0.0031 |
| UCCUGGUACAGGUUGGAUAGUAUUUAGUUA | 0.00482 ± 0.0022 |
| UCCUGGUUCAGCUUGGAUAGUAUUUAGUUA | 0.00792 ± 0.0035 |
| UCCUCCUUCAGCUUGCAUAGUAUUAAGUUA | 0.00716 ± 0.0031 |
| UCCUCCUACAGCUUGCAUAGUAUUUCGUUA | 0.00416 ± 0.0023 |
| UCCUGGAUGUCCUUACAUAGUAUUUAGUUA | 0.00492 ± 0.0036 |
| UCCUCCUUCAGCUUGCAUAGUAUUUAGUUA | 0.158 ± 0.041 |
| UCCUGGAUGCGCUUGCAUAGUAUUUAGUUA | 0.0286 ± 0.0065 |
| UCCUCCUUCAGCAUGCAUAGUAUUUAGUUA | 0.0621 ± 0.018 |
| UCCUCCUACGAGCUUGCAUAGUAUUUAGUUA | 0.0144 ± 0.0051 |
| UCCUCCUUCAGCUUGCAUAGUAUAUAGUUA | 0.0124 ± 0.0058 |
| UCCUGGAACAGCUUUGCAUAGUAUUUAGUUA | 0.0309 ± 0.0082 |
| UCCUGGAACAGCUUGUCAUAGUAUUUAGUUA | 0.0277 ± 0.0088 |
| UCCUCCUACACCUUGCUUAGUAUUUAGUUA | 0.00914 ± 0.0039 |
| UCCUGCUACACCUUGCAUAGUAUUUAGUUA | 0.0124 ± 0.0048 |
| UCCUGCUACAGCUUGACAUAGUAUUUAGUUA | 0.00916 ± 0.0026 |
| UCCUGGAUCAGCAUGCUUAGUAUUUAGUUA | 0.0112 ± 0.0042 |
| UCCUGCUACAGCAUGCAUAGUAUUUUGUUA | 0.00422 ± 0.002 |
| UCCUGGAACAGCAUUGCAUAGUAUUUAGUUA | 0.015 ± 0.0044 |

| Sequence | pre-steady-state target cleavage rate |
| --- | --- |
| UCCUGCAACAGGUUGCAUAGUAUUUAGUUA | 0.018 ± 0.0035 |
| UCCUGGUACAGCAUGCAUAGUAUUUAGUUA | 0.0111 ± 0.0041 |
| UCCUCCAACUGCUUGCAUAGUAUUUAGUUA | 0.0183 ± 0.0064 |
| UCCUGCUACAGCUUGCAUAGUAUUUAGUUU [g2:g25:cont:t1U] | 0.158 ± 0.042 |
| UCCUGGAUCAGCUUGCAUAGUAUUUAGUAA | 0.00774 ± 0.0024 |
| UCCUCCUACACCUUGCAUAGUAUUUAGUAA | 0.00625 ± 0.003 |
| UCCUGCUACAGCUCUGCAUAGUAUUUAGUUA | 0.0151 ± 0.0038 |
| UCCUGGAUGUGCCUGCAUAGUAUUUAGUUA | 0.00933 ± 0.0036 |
| UCCUGGAUCAGCUUGCAUAGUAUUUGAGUUA | 0.00696 ± 0.0028 |
| UCCUGCUACAGCUUGCAUAGUAUUUGGUUA | 0.00556 ± 0.0012 |
| UCCUGGAUGAGCGUGCAUAGUAUUUAGUUA | 0.0239 ± 0.0062 |
| UCCUCCUACAGCUUGGAUAGUAAUUAGUUA | 0.0274 ± 0.0089 |
| UCCUGCUACAGCUUGCAUAGUAAUUUAGUUA | 0.00515 ± 0.0024 |
| UCCUGGAUGAGCCUUGCAUAGUAUUUAGUUA | 0.00885 ± 0.0032 |
| UCCUCCAACAGCUUGCAUAGUUUUUAGUUA | 0.0119 ± 0.0041 |
| UCCUCCAACACCUUGCAUAGUAUUUAGUUA | 0.00954 ± 0.0038 |
| UCCUGGAACAGCGUUGCAUAGUAUUUAGUUA | 0.0162 ± 0.0046 |
| UCCUGGAUCAGCUUGCAUAGUAAUUAGUAA | 0.00487 ± 0.0027 |
| UCCUGGAUAAGCUUGCAUAGUAUUUAGUUA | 0.0102 ± 0.004 |
| UCCUGGAAGAGCUUGCAUAGUAUUUAGAUA | 0.00519 ± 0.0023 |

— the supplement of paper PMC10338343
